High-throughput results from PubChem.
Shown are actives, neighbours in structure and some others; about 1.5% of the full set was active somewhere.
PP5 primary: inhibitors of human protein phosphatase 5 (PP5). P53041. purified PP5c, OMFP substrate fluorescence. inhibition, % at 6.7 µM. hit rate 0.18% among 320,000. AID 1987;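 active = inhibition above the campaign's mean inhibition across all tested compounds plus 3 SD, cut at about 9.5% in these data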;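 also: 0% = DMSO only and 100% = 100 µM cantharidin control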
PP1 inh: blocks human PP1-alpha phosphatase, a PP5 counter-screen | P62136 | purified PP1alpha, OMFP fluorescence | inhibition, % at 6.7 µM | hit rate 0.9% among 320,000 | AID 2235;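 active = inhibition above the mean inhibition of all tested compounds plus 3 SD, computed separately for each screening campaign, cut at about 15% in these data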
Dyrk1A ADPGlo: Dyrk1A (rat) kinase inhibition | hit rate 0.43% among 310,000 | inhibition, % at 12.5 µM | ADP-Glo luminescence, NFATc1 peptide; in the data active = inhibition above about 50%;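 also: plate controls were vehicle with enzyme for no effect and no enzyme for full effect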
HIF activator: HIF pathway transcriptional activation. U2OS HRE-luciferase reporter, luminescence; normalized: DMSO 0%, desferrioxamine 100%. activation, % at 7.5 µM (by protocol). hit rate 0.32% among 300,000;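 active = mean activation of at least 10% of the iron chelator positive control signal, with at least half of replicates also reaching 10%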
STK33 kinase inh: human STK33 kinase inhibition; Q9BYT3; purified STK33, MBP phosphorylation, ADP-Glo luminescence; inhibition, % at 10 µM; hit rate 0.073% among 320,000;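 active = inhibition at or above 25%, using the most active replicate where run in duplicate; inactive = inhibition below 25%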
Target sequence (Q9BYT3 whole entry, looked up): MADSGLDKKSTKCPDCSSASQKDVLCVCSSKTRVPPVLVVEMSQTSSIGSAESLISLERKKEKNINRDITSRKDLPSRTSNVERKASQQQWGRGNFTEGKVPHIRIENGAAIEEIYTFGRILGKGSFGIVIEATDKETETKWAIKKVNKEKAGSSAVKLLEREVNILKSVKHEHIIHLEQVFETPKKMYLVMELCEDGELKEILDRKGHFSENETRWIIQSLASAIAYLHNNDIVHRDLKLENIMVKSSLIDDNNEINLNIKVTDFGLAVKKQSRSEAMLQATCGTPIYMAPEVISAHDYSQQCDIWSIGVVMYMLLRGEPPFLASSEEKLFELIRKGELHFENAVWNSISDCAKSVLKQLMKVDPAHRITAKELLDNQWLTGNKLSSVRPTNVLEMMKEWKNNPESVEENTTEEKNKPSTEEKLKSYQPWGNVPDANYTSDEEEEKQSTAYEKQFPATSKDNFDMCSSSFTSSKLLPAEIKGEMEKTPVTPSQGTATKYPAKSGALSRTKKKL
PP1 confirm: human PP1 phosphatase inhibition, confirmation | shares compounds with PP1 inh | purified PP1alpha, OMFP substrate fluorescence | inhibition, % at 6.7 µM | hit rate 52% among 1,900;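 active = mean PP1 inhibition above a set limit taken from the earlier primary screen, cut at about 15% in these data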
PP5 inh counter: PP5 phosphatase inhibition, counter-screen for PP1 inhibitors; purified PP5c, OMFP fluorescence; shares compounds with PP1 inh; hit rate 4% among 1,900; inhibition, % at 6.7 µM;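 active = mean PP5 inhibition over triplicate wells above about 9.5% taken from the earlier PP1 screen, limit read from the data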
* marks the source's active call; other numbers are inactive results; . = no result shown.

SMILES	PP5 primary	PP1 inh	Dyrk1A ADPGlo	HIF activator	STK33 kinase inh	PP1 confirm	PP5 inh counter
O=C1/C(=C/C=C/c2ccco2)SC(=S)N1c1ccc(O)cc1	-1	38*	3	0	-1	6	-2
CCN(CC)Cc1c(C(=O)N/N=C/c2cccnc2)nnn1-c1nonc1N	-1	-3	-3	-1	-1	.	.
CC(=O)C1=C(O)C(=O)N(c2ccc(Br)cc2)C1c1ccc(Cl)cc1 (stereo not drawn)	-2	28*	-5	2	-1	21*	-1
Cc1ccc(-c2csc(/C(C#N)=C/Nc3ccc4c(c3)OCCO4)n2)cc1	1	-5	-4	0	1	.	.
O=C(O)C1=NN(c2ccccc2)C(=O)C1	-3	29*	-3	0	0	-3	-4
CN=C1SC(C(=O)Nc2ccccc2Cl)CC(=O)N1c1ccc(OC(F)(F)Cl)cc1 (stereo not drawn)	0	-4	.	0	0	.	.
CCCCn1c2ccccc2c2nnc(SCC(=O)NC3=NN=C(c4ccccc4)CS3)nc21	2	26*	.	0	0	27*	3
CCOc1ccc(N=Cc2c(C)[nH]n(-c3nc4ccccc4[nH]3)c2=O)cc1	2	23*	1	-1	1	14	1
CCn1c(C)c(C(C)=O)cc(C#N)c1=O	1	-1	-3	0	0	.	.
Cc1cc(C)n(-c2nc3ccccc3c(=O)n2OCC(=O)Nc2c(C)cccc2C)n1	2	-1	-1	0	0	.	.
ClC(Cl)(Cl)c1nc(N/N=C/c2ccncc2)c2ccccc2n1	1	22*	1	0	-1	18*	-3
COc1cc2c(cc1OC)C(c1cccs1)N(C(=O)c1cccnc1)CC2 (stereo not drawn)	-2	0	1	2	-1	.	.
Cc1cc(Cl)ccc1Oc1ccc(C(N)=O)cc1[N+](=O)[O-]	4	3	0	1	-1	.	.
CC(C)Oc1ccc(CNC(=O)CCC(=O)N2CCSc3ccccc32)cc1	-2	-1	6	0	-1	.	.
COc1ccc(/C=N/N=C2/CC(C)(C)Cc3n[nH]c(=O)cc32)cc1	1	-2	-1	1	-1	.	.
COc1cccc(C(=O)NNC(=O)c2ccccc2)c1	.	.	2	1	0	.	.
COc1ccc(OC)c(NC(=O)c2cc3ccccc3o2)c1	-4	3	-7	1	4	.	.
O=C(NCCN1CCOCC1)c1cc(-c2ccc(Br)cc2)on1	3	-4	4	1	0	.	.
Cc1ccc(NC(=O)Cn2c(O)c(N=NC(N)=S)c3ccccc32)cc1	1	21*	0	-1	-2	10	-6
Cn1c(=O)cc(SCC(=O)NCc2ccco2)c2ccccc21	3	3	4	0	0	.	.
Cc1cccc2c1N(CCOc1ccc(C(C)(C)C)cc1)C(=O)C2=O	5	23*	4	0	0	13	-2
CC(NC(=O)C1CCC(CNS(=O)(=O)c2ccccc2)CC1)c1ccccc1 (stereo not drawn)	-2	-4	4	-1	0	.	.
O=C(O)c1cc(-c2ccc(Cl)cc2)n(-c2ccc(Cl)cc2)n1	-1	43*	-6	0	-1	45*	-3
O=C(CSc1nc2ccsc2c(=O)n1CC1CCC(C(=O)O)CC1)c1ccc(Cl)cc1 (stereo not drawn)	-3	20*	.	0	-1	11	-3
COc1ccc(Cn2c(SCc3ccccc3C)nc3cc(OC)c(OC)cc3c2=N)cc1	3	30*	1	-7	0	3	-1
SMILES	PP5 primary	PP1 inh	Dyrk1A ADPGlo	HIF activator	STK33 kinase inh	PP1 confirm	PP5 inh counter
O=C(CSc1cn(CCNC(=O)c2ccc3ccccc3c2)c2ccccc12)NCc1ccco1	5	18*	-8	0	6	5	5
O=C(O)c1c[nH]c2ccc(S(=O)(=O)N3CCN(c4ccc(F)cc4)CC3)cc2c1=O	0	44*	-5	0	-2	32*	-4
COc1cc(/C=C(\C#N)c2nc3ccc(C)cc3[nH]2)c([N+](=O)[O-])cc1OC	1	-1	-3	1	-1	.	.
CCOC(=O)C(C)Oc1ncnc2cccc(F)c12 (stereo not drawn)	1	2	3	0	-2	.	.
O=C(CN1C(=O)/C(=C2\SC(=S)N(CCS(=O)(=O)O)C2=O)c2ccccc21)Nc1cccc(Br)c1	2	37*	4	0	0	39*	-2
O=C(CSc1nc2ccccc2c(=O)n1-c1ccccc1)N/N=C/C=C/c1ccccc1[N+](=O)[O-]	2	10	0	-2	.	.	.
COc1ccc(/C=C2\SC(N)=NC2=O)cc1Br	2	2	39	-12	-1	.	.
Clc1ccc2nc(-c3ccccn3)c(Nc3ccc4c(c3)OCO4)n2c1	3	46*	-7	0	-1	40*	-1
COc1cc(/C=C2\C(=N)N3N=C(S(C)(=O)=O)SC3=NC2=O)cc(OC)c1OCCOc1ccccc1C	8	30*	-4	0	-1	11	-1
COc1ccc(C2C(C(C)=O)=C(O)C(=O)N2c2ccc(Br)cc2)cc1 (stereo not drawn)	3	18*	16	-18	-1	17*	-3
CCOc1cccc(C2C(C(=O)c3ccc(C)o3)=C(O)C(=O)N2Cc2ccncc2)c1 (stereo not drawn)	-3	5	1	-18	0	.	.
Cc1cc(C)nc(SCC(=O)NNS(=O)(=O)c2ccc(C#N)cc2)n1	.	.	12	.	.	.	.
COc1ccccc1NC(c1cccnc1)c1ccc2cccnc2c1O (stereo not drawn)	3	18*	-5	12*	-1	19*	-3
Clc1ccc(SCc2csc(N3CCOCC3)n2)cc1	2	-5	-1	0	-3	.	.
COc1ccc(NC(=O)c2cc(-c3ccco3)nc3ccccc23)cc1S(=O)(=O)N1CCOCC1	2	45*	15	-1	15	9	-4
COc1ccc(/C=C/c2ccc3c(Br)ccc(O)c3n2)cc1	1	22*	1	0	0	19*	-6
CCC(C)Sc1cccc(-c2nc3ccc(Cl)cn3c2NCc2ccccc2)c1 (stereo not drawn)	5	19*	16	0	0	5	3
CSCCC(NC(=O)COc1ccccc1)C(=O)OCCOc1ccc(C)cc1 (stereo not drawn)	2	1	8	.	1	.	.
Cc1ccc(S(=O)(=O)c2c(C)cc(C)nc2N2CCCC2)cc1	-2	-3	4	0	-1	.	.
